# Measured values from PubChem BioAssay (EPA / NIEHS).
# Several values for one entry are separate records, joined by “and”; a condition that tells them apart may be missing. Equal values may be shown once. Results filed as inconclusive are left out. Some compounds were tested as several samples or in several runs, with calls that do not always agree. Activity calls are given as the source filed them. The calls were made as follows, unless noted: active = hit-call score of the fitted dose curve at least 0.9, where 1 is the maximum; inactive = score below 0.9.
# How the values were obtained:
# [1] = target: Retinoic acid receptor RXR-alpha (Homo sapiens) (UniProt P19793); assay: ATG_RXRa_TRANS: Attagene TRANS-FACTORIAL HepG2 Assay for human Retinoid X Receptor alpha (RXRa) (AID 2283012; active = hit-call score of the fitted dose curve at least 0.9, where 1 is the maximum)
# Outline: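 Cells (HepG2) carried transiently transfected GAL4-responsive reporter units. Following a 24 h chemical incubation, reporter mRNA induction was read via RT-PCR fragment analysis; DMSO served as negative control and baseline.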
# [2] = target: human Retinoid X Receptor beta (RXRb), RXRB (gene 6257) (UniProt P28702); assay: ATG_RXRb_TRANS: Attagene TRANS-FACTORIAL HepG2 Assay for human Retinoid X Receptor beta (RXRb) (AID 2283013; active = hit-call score of the fitted dose curve at least 0.9, where 1 is the maximum)
# Outline: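 Multiplexed TRANS reporter assay in HepG2; 24 h dosing; reporter mRNA by RT-PCR/CE fluorescence; gain-of-signal relative to DMSO.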
# [3] = target: human Thyroid Receptor alpha (THRa1), THRA (gene 7067) (UniProt P10827); assay: ATG_THRa1_TRANS: Attagene TRANS-FACTORIAL HepG2 Assay for human Thyroid Receptor alpha (THRa1) (AID 2283014; active = hit-call score of the fitted dose curve at least 0.9, where 1 is the maximum)
# Outline: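 First, HepG2 cells receive multiple GAL4-UAS reporter units and the chimeric receptor. They are then dosed for 24 h, after which RNA is reverse-transcribed, amplified, labelled, HpaI-cut and sized by capillary electrophoresis; gain relative to DMSO is scored.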
# [4] = target: human RAR-related Orphan Receptor gamma (RORg), RORC (gene 6097) (UniProt P51449); assay: ATG_RORg_TRANS: Attagene TRANS-FACTORIAL HepG2 Assay for human RAR-related Orphan Receptor gamma (RORg) (AID 2283011; active = hit-call score of the fitted dose curve at least 0.9, where 1 is the maximum)
# Outline: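 Activity is scored as increase in GAL4-UAS reporter mRNA over DMSO, detected by fluorescent RT-PCR and capillary electrophoresis in HepG2 cells transiently expressing a RORg-Gal4 chimera, 24 h after dosing.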
# [5] = read-out: E-selectin (Homo sapiens) (UniProt P16581); assay: BSK_3C_Eselectin: BioMAP Diversity Plus: 3C Assay for Eselectin Biomarker Activity (AID 2283015); settings: primary human endothelial cells (HUVEC); actives raise or lower the signal;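 as to outcome: cell surface E-selectin protein quantified by ELISA 24 h after dosing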
# Outline: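 Human vascular endothelium from umbilical vein is exposed to test chemicals for 24 h. E-selectin levels are read by ELISA and compared with DMSO controls.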
# [6] = read-out: Interleukin-1 alpha (IL1a), IL1A (gene 3552); assay: BSK_BE3C_IL1a: BioMAP Diversity Plus: BE3C Assay for Interleukin-1 alpha (IL1a) Biomarker Activity (AID 2283016); settings: primary human bronchial epithelial cells; actives raise or lower the signal
# Outline: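 Cultures of primary human bronchial epithelial cells receive test chemical. After 24 h, IL-1a is quantified by ELISA, while parallel wells are fixed in TCA and SRB-stained for total protein. Changes in either direction are fitted relative to DMSO.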
# [7] = read-out: Monocyte Chemoattractant Protein-1 (MCP1), CCL2 (gene 6347); assay: BSK_3C_MCP1: BioMAP Diversity Plus: 3C Assay for Monocyte Chemoattractant Protein-1 (MCP1) Biomarker Activity (AID 2283017); settings: primary human endothelial cells (HUVEC); actives raise or lower the signal
# Outline: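 Endothelial cells from human umbilical vein are dosed with chemical, cultured 24 h, then assayed for MCP-1 by ELISA; both increases and decreases are modelled against DMSO controls.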
# [8] = read-out: Monocyte Chemoattractant Protein-1 (MCP1), CCL2 (gene 6347); assay: BSK_4H_MCP1: BioMAP Diversity Plus: 4H Assay for Monocyte Chemoattractant Protein-1 (MCP1) Biomarker Activity (AID 2283018); settings: primary human endothelial cells (HUVEC); actives raise or lower the signal
# Outline: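 Readout: MCP-1 ELISA on compound-treated HUVEC, sampled 24 h post-dosing. Baseline and negative control DMSO; bidirectional fit. Overt toxicity checked alongside by sulforhodamine B protein staining at time of biomarker measurement.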
# [9] = read-out: Interleukin-8 (IL8), CXCL8 (gene 3576); assay: BSK_3C_IL8: BioMAP Diversity Plus: 3C Assay for Interleukin-8 (IL8) Biomarker Activity (AID 2283020); settings: primary human endothelial cells (HUVEC); actives raise or lower the signal
# Outline: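 Human vascular endothelial cells (umbilical vein) in the 3C system; IL-8 level detected by ELISA at 24 h post-dose, with DMSO as baseline.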
# [10] = read-out: Monokine induced gamma interferon (MIG), CXCL9 (gene 4283); assay: BSK_3C_MIG: BioMAP Diversity Plus: 3C Assay for Monokine induced gamma interferon (MIG) Biomarker Activity (AID 2283021); settings: primary human endothelial cells (HUVEC); actives raise or lower the signal;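 as to AC50: MIG protein level measured by immunoassay in the treated endothelial cultures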
# Outline: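 After 24 h of treatment, human umbilical vein endothelial cultures (3C system) had their MIG biomarker level determined by ELISA, with DMSO serving as negative control.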
# [11] = target: human Vitamin D Receptor (VDR), VDR (gene 7421) (UniProt P11473); assay: ATG_VDR_TRANS: Attagene TRANS-FACTORIAL HepG2 Assay for human Vitamin D Receptor (VDR) (AID 2283022; active = hit-call score of the fitted dose curve at least 0.9, where 1 is the maximum)
# Outline: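 Fluorescence of labelled reporter cDNA fragments, resolved by capillary electrophoresis, gives mRNA induction after 24 h treatment of HepG2 cells carrying transfected Gal4-fusion reporter units. Activity is fitted in the positive direction with DMSO as baseline.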
# [12] = BSK_3C_SRB: Viability Assessment in the BioMAP Diversity Plus: 3C Assay (AID 2283023); settings: primary human endothelial cells (HUVEC);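 also: cells read 24 h after compound dosing; fitted both ways against DMSO so a hit may be signal rise or drop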
# Outline: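 Cells were dosed with chemical, cultured 24 h, fixed with 10% TCA, stained with 0.1% SRB and read at 560 nm. Human umbilical vein endothelium was used; DMSO served as negative control and baseline.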
# [13] = read-out: Matrix Metallopeptidase 1 (MMP1), MMP1 (gene 4312); assay: BSK_BE3C_MMP1: BioMAP Diversity Plus: BE3C Assay for Matrix Metallopeptidase 1 (MMP1) Biomarker Activity (AID 2283024); settings: primary human bronchial epithelial cells; actives raise or lower the signal
# Outline: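 Dose cells, wait 24 h, run MMP1 ELISA; cells are human bronchial epithelial primaries. Both increases and decreases relative to DMSO counted.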
# [14] = BSK_3C_Vis: BioMAP Diversity Plus: 3C Assay for Morphology Visualization (AID 2283025); settings: primary human endothelial cells (HUVEC);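 also: fitted both ways so gain or loss versus DMSO counts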;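 as to AC50: light microscopy image of cell morphology used as background control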
# Outline: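 Endothelial cells from human umbilical vein were treated with test chemicals for 24 h and inspected by light microscopy for changes in cell conformation.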
# [15] = read-out: Pselectin, SELP (gene 6403); assay: BSK_4H_Pselectin: BioMAP Diversity Plus: 4H Assay for Pselectin Biomarker Activity (AID 2283026); settings: primary human endothelial cells (HUVEC); actives raise or lower the signal
# Outline: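 Human vascular endothelium from umbilical vein; P-selectin measured by ELISA at 24 h post-dose, with cytotoxicity checked by sulforhodamine B total-protein staining in parallel cultures (0.1% SRB after 10% TCA fixation, read at 560 nm).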
# [16] = BSK_4H_SRB: Viability Assessment in the BioMAP Diversity Plus: 4H Assay (AID 2283027); settings: primary human endothelial cells (HUVEC);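 also: cells exposed to compound for 24 h before staining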;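 as to AC50: curves fitted both ways versus DMSO so AC50 may be loss or gain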
# Outline: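 Human umbilical vein endothelial cells were dosed with chemical and, after 24 h, fixed with 10% TCA, stained with 0.1% sulforhodamine B, and read at 560 nm to give total protein as a cytotoxicity measure. Bidirectional fitting relative to DMSO control.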
# [17] = BSK_BE3C_SRB: Viability Assessment in the BioMAP Diversity Plus: BE3C Assay (AID 2283028); settings: primary human bronchial epithelial cells;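 also: measured 24 h after chemical dosing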;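 as to AC50: fitted both ways so AC50 may mark signal gain or loss versus DMSO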
# Outline: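 Overt cytotoxicity was assessed as total protein in confluent human primary bronchial epithelial cultures 24 h after chemical addition, using 0.1% sulforhodamine B staining read at 560 nm.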
# [18] = read-out: Thrombomodulin, THBD (gene 7056); assay: BSK_3C_Thrombomodulin: BioMAP Diversity Plus: 3C Assay for Thrombomodulin Biomarker Activity (AID 2283029); settings: primary human endothelial cells (HUVEC); actives raise or lower the signal
# Outline: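 Thrombomodulin ELISA, human primary HUVEC, 24 h post-dose; data fitted in both directions relative to DMSO.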
# [19] = read-out: Urokinase-type plasminogen activator receptor (uPAR), PLAUR (gene 5329); assay: BSK_4H_uPAR: BioMAP Diversity Plus: 4H Assay for Urokinase-type plasminogen activator receptor (uPAR) Biomarker Activity (AID 2283030); settings: primary human endothelial cells (HUVEC); actives raise or lower the signal
# Outline: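 Chemicals are dosed onto human vascular endothelial primary cells (umbilical vein). After 24 h, uPAR is read by ELISA. Gain or loss of signal is fitted relative to DMSO.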
# Chain of human RAR-related Orphan Receptor gamma (RORg), RORC (gene 6097) (P51449 whole entry, looked up, the tested form may be a part): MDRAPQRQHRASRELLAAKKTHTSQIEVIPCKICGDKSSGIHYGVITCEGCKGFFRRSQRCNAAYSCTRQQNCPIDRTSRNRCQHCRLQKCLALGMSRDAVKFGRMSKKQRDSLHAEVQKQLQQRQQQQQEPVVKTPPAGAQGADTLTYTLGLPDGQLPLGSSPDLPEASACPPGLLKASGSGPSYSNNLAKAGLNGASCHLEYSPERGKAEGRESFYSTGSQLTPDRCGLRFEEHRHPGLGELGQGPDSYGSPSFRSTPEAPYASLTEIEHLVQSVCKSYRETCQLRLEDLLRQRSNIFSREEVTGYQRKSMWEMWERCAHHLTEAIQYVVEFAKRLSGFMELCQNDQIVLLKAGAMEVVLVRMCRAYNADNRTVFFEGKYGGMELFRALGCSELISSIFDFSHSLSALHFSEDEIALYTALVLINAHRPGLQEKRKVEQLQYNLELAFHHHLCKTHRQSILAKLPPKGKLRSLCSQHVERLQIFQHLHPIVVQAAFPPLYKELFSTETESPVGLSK
# Chain of Retinoic acid receptor RXR-alpha (Homo sapiens) (P19793 whole entry, looked up, the tested form may be a part): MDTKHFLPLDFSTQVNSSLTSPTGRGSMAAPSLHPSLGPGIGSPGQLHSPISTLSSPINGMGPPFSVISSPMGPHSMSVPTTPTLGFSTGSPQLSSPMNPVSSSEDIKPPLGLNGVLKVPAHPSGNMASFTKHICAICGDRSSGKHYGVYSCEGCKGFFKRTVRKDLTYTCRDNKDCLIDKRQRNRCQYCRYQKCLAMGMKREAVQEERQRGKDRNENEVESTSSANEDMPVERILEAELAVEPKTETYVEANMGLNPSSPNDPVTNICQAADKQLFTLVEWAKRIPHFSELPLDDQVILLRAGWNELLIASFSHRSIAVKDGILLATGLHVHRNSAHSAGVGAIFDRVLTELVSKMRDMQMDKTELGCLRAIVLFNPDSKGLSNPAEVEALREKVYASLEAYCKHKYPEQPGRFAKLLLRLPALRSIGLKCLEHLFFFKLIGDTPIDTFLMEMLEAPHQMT
# Chain of E-selectin (Homo sapiens) (P16581 whole entry, looked up): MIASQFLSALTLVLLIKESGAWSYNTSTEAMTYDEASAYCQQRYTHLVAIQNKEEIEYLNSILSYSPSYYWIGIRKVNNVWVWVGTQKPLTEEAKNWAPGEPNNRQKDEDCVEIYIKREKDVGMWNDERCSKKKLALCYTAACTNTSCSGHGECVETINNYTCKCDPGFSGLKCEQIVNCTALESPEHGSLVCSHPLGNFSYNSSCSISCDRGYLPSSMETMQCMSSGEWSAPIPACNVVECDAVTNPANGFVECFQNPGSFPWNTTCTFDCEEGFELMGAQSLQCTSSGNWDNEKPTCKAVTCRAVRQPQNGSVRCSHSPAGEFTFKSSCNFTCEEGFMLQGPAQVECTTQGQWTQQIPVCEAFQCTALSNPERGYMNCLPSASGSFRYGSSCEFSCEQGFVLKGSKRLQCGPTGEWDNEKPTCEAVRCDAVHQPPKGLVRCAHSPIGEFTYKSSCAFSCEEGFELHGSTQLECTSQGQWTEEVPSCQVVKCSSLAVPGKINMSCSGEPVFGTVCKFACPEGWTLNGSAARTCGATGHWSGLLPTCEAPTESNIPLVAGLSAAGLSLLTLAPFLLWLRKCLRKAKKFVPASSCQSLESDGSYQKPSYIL
# Chain of human Retinoid X Receptor beta (RXRb), RXRB (gene 6257) (P28702 whole entry, looked up): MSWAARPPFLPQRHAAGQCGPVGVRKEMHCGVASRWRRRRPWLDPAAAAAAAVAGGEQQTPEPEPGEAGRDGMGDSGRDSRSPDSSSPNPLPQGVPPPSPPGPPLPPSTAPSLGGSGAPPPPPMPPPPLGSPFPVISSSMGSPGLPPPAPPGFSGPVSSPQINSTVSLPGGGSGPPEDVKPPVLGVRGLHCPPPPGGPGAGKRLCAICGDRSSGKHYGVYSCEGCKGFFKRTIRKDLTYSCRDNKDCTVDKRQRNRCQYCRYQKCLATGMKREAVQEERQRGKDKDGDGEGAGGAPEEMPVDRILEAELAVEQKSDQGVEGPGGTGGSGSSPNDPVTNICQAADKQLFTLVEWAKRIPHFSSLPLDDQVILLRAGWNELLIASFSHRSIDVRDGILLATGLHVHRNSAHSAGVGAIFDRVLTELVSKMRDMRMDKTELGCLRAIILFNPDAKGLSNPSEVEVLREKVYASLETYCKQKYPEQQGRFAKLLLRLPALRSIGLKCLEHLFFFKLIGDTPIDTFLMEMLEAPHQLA
# Chain of human Vitamin D Receptor (VDR), VDR (gene 7421) (P11473 whole entry, looked up, the tested form may be a part): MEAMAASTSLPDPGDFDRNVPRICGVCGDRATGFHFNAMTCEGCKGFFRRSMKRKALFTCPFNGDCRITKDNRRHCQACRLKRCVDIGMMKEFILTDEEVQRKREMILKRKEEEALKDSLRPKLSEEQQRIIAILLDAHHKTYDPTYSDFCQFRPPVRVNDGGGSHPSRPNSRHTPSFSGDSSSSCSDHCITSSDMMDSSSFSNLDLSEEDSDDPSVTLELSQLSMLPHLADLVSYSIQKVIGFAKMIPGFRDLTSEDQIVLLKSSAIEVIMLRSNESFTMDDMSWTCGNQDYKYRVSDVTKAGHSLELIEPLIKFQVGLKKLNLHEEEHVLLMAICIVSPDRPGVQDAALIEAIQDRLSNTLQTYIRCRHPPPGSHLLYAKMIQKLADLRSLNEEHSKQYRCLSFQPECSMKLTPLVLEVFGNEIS
# Chain of human Thyroid Receptor alpha (THRa1), THRA (gene 7067) (P10827 whole entry, looked up, the tested form may be a part): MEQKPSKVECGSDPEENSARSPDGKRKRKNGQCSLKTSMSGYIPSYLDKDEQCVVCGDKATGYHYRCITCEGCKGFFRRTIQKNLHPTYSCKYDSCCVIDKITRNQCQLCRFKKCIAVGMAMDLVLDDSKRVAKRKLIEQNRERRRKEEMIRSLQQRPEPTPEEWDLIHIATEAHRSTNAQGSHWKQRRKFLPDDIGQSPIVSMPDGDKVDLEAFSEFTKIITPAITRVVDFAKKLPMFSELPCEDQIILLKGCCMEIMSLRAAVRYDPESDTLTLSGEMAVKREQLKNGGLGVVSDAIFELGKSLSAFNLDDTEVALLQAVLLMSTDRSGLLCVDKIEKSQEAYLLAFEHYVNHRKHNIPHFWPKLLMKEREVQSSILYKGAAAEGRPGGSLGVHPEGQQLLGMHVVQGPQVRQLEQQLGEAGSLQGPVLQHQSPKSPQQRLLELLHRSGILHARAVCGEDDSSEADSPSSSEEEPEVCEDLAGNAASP
smiles,measurement,setting,value
C[C@]12CC[C@H](O)CC1=CC[C@@H]1[C@@H]2CC[C@]2(C)C(=O)CC[C@@H]12,outcome,[1],inactive
same,outcome,[2],inactive
Cc1ccc2ccccc2c1C,outcome,[1],inactive
same,AC50,[2],100 µM (active)
same,outcome,[3],inactive
O=C(O)C(F)(F)C(F)(F)C(F)(F)C(F)(F)C(F)(F)C(F)(F)C(F)(F)C(F)(F)C(F)(F)C(F)(F)F,outcome,[4],inactive
same,outcome,[1],inactive
same,AC50,[2],13.5 µM (active)
same,outcome,[2],inactive
same,outcome,[3],inactive
same,AC50,[5],30.5 µM (active)
same,outcome,[5],inactive
same,AC50,[6],25.3 µM (active) and 5.25 µM (active) and 5.23 µM (active)
same,AC50,[7],30.7 µM (active)
same,outcome,[7],inactive
same,AC50,[8],32.3 µM (active)
same,outcome,[8],inactive
same,AC50,[9],29 µM (active)
same,outcome,[9],inactive
same,AC50,[10],35.3 µM (active)
same,outcome,[10],inactive
same,outcome,[11],inactive
same,AC50,[12],29.4 µM (active)
same,outcome,[12],inactive
same,AC50,[13],29.3 µM (active) and 5.53 µM (active) and 5.54 µM (active)
same,AC50,[14],37.8 µM (active)
same,AC50,[15],31 µM (active)
same,outcome,[15],inactive
same,AC50,[16],31.8 µM (active)
same,outcome,[16],inactive
same,AC50,[17],25.5 µM (active) and 2.72 µM (active) and 4.77 µM (active)
same,AC50,[18],5.29 µM (active)
same,outcome,[18],inactive
same,AC50,[19],32.1 µM (active)
same,outcome,[19],inactive
COc1ccccc1OC,outcome,[4],inactive
same,outcome,[1],inactive
same,outcome,[2],inactive
same,outcome,[11],inactive
CCOC(=O)/C=C(C)/C=C/C[C@@H](C)CCCC(C)C,outcome,[1],inactive
same,AC50,[2],26.9 µM (active)
same,AC50,[5],26.5 µM (active)
same,AC50,[6],20 µM (active)
same,AC50,[7],31.2 µM (active)
same,AC50,[8],29.4 µM (active)
same,outcome,[9],inactive
same,AC50,[10],30.8 µM (active)
same,outcome,[11],inactive
same,AC50,[12],36.4 µM (active)
same,outcome,[14],inactive
same,AC50,[15],25.2 µM (active)
same,AC50,[16],34.3 µM (active)
same,outcome,[17],inactive
same,AC50,[18],5.42 µM (active)
same,AC50,[19],31.8 µM (active)
O=C(CCl)CCl,outcome,[1],inactive
same,outcome,[2],inactive
same,outcome,[3],inactive
same,outcome,[11],inactive
CC(C)(c1ccccc1)c1ccc(O)c(C(C)(C)c2ccccc2)c1,outcome,[1],inactive
same,AC50,[2],1.66 µM (active)
same,outcome,[3],inactive
same,AC50,[5],10.6 µM (active)
same,AC50,[6],28.5 µM (active)
same,AC50,[7],10.8 µM (active)
same,AC50,[8],7.28 µM (active)
same,AC50,[9],10.1 µM (active)
same,AC50,[10],10.5 µM (active)
same,outcome,[11],inactive
same,AC50,[12],8.56 µM (active)
same,AC50,[13],32.3 µM (active)
same,AC50,[14],5.31 µM (active)
same,AC50,[15],6.57 µM (active)
same,AC50,[16],8.09 µM (active)
same,AC50,[17],25.6 µM (active)
same,outcome,[18],inactive
same,AC50,[19],9.78 µM (active)
NC(=O)O,outcome,[1],inactive
same,outcome,[2],inactive
same,outcome,[3],inactive
same,outcome,[5],inactive
same,outcome,[6],inactive
same,outcome,[7],inactive
same,outcome,[8],inactive
same,outcome,[9],inactive
same,outcome,[10],inactive
same,outcome,[11],inactive
same,outcome,[12],inactive
same,outcome,[14],inactive
same,outcome,[15],inactive
same,outcome,[16],inactive
same,outcome,[17],inactive
same,outcome,[18],inactive
same,outcome,[19],inactive
CCC(C)c1cccc(C(C)CC)c1O (configuration not stated),outcome,[1],inactive
same,AC50,[2],26.3 µM (active)
same,outcome,[3],inactive
same,outcome,[11],inactive
O=P(O)(O)CN(CP(=O)(O)O)CP(=O)(O)O,outcome,[1],inactive
same,outcome,[2],inactive
same,outcome,[3],inactive
same,outcome,[11],inactive
